Assay results taken from PubChem BioAssay (Tox21).
Results filed as inconclusive are left out. The source made the active and inactive calls. Unless noted, calls follow the shape of the dose curve; as a rule, active = well fitted curve in the direction sought with a large enough effect in the repeat runs; inconclusive = weak or mixed curves; inactive = no such curve, though single readings can be large; an effect the other way counts as inactive or inconclusive.

Assays:
[1] = target: Thyrotropin-releasing hormone receptor (Homo sapiens) (UniProt P34981); assay: qHTS assay to identify small molecule agonists of the thyrotropin-releasing hormone receptor (TRHR) signaling pathway (AID 1346891; calls by dose curve; also: series mostly up to about 58 µM)
Thyrotropin-releasing hormone receptor (Homo sapiens), sequence (P34981 whole entry, looked up): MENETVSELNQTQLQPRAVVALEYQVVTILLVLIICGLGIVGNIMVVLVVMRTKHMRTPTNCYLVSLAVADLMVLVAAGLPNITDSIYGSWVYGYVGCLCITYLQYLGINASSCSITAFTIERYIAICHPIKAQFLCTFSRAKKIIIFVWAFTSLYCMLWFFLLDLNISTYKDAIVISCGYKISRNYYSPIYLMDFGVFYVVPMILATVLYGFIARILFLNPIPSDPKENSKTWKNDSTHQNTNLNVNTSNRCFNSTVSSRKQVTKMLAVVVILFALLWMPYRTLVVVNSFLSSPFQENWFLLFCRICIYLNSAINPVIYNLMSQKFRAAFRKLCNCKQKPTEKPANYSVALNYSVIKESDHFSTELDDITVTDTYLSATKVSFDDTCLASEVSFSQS
Outline: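 HEK293 cells expressing TRHR plated 18 h at 37 C/5% CO2, calcium dye-loaded 2 h at 37 C, then compound added (agonist mode); kinetic calcium fluorescence read 3 min at 1 s intervals; 15 concentrations in triplicate.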

[2] = Human pregnane X receptor (PXR) small molecule agonists, qHTS cell viability counter screen (AID 1346977); also: nearly all actives have a fitted effect of over 50% in size
Outline: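 PXR-Luc HepG2 cells (2,000/well, 5% charcoal-stripped FBS) preincubated 5 hr, then exposed to compounds 24 hr at 37 C. Viability read in the same wells by CellTiter-Fluor fluorescence, reagent added at 23 hr, 1 hr incubation.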

[3] = Caspase-3/7 induction in CHO-K1 cells by small molecules, qHTS cell viability counter screen (AID 1346979); also: nearly all actives have a fitted effect of over 35% in size
Outline: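 Wild-type CHO-K1 cells (1,500/well) treated with compound after 5 h plating; after 16 h at 37C, viability read as CellTiter-Fluor fluorescence following 1 h reagent incubation, in the same wells as the caspase read.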

[4] = Caspase-3/7 induction in CHO-K1 cells by small molecules, qHTS assay (AID 1346980); also: nearly all actives have a fitted effect of over 15% in size
Outline: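 Wild-type cells were seeded at 1,500 per well and settled 5 hr at 37 C, 5% CO2, then exposed to DMSO-dissolved compounds for 17 hr. Caspase-Glo 3/7 reagent was added, and luminescence was read after 30min at room temperature.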

[5] = Caspase-3/7 induction in HepG2 cells by small molecules, qHTS cell viability counter screen (AID 1346981); also: series mostly up to about 92 µM; nearly all actives have a fitted effect of over 30% in size
Outline: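 Steps: seed 2,000 HepG2 cells per well; incubate 5 hr at 37 C; pin-add compounds in DMSO; incubate 16 hr; add CellTiter-Fluor; after 1 hr at 37 C and 5% CO2, read fluorescence.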

[6] = target: Nuclear receptor subfamily 1 group I member 2 (Homo sapiens) (UniProt O75469); assay: Human pregnane X receptor (PXR) small molecule agonists, qHTS assay (AID 1346982); also: nearly all actives have a fitted effect of over 35% in size; also: potency is read from the fitted curve at half-maximal effect
Nuclear receptor subfamily 1 group I member 2 (Homo sapiens), sequence (O75469 whole entry, looked up): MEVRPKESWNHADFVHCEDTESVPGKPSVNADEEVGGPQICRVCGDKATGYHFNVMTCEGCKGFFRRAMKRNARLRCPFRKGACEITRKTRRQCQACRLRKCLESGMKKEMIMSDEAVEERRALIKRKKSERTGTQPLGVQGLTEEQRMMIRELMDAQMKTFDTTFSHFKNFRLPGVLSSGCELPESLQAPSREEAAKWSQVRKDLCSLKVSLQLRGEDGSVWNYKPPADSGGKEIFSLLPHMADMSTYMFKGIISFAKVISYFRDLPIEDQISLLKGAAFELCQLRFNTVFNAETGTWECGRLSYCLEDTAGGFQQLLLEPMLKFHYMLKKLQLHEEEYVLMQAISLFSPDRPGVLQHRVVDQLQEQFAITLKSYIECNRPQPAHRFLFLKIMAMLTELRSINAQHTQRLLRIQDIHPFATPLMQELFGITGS
Outline: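 Agonist mode qHTS: PXR-Luc HepG2 cells plated 5 hr before DMSO-dissolved compounds were pinned in, cultured 24 hr at 37 C, 5% CO2; ONE-Glo luminescence readout.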

[7] = target: Nuclear receptor subfamily 1 group I member 2 (Rattus norvegicus) (UniProt Q9R1A7); assay: Rat pregnane X receptor (rPXR) activation by small molecules, qHTS assay (AID 1346983); conditions: rPXR luciferase reporter cells, One-Glo luminescence, 24 h; max activation: hits give high values; also: nearly all actives have a fitted effect of over 20% in size
Nuclear receptor subfamily 1 group I member 2 (Rattus norvegicus), sequence (Q9R1A7 whole entry, looked up): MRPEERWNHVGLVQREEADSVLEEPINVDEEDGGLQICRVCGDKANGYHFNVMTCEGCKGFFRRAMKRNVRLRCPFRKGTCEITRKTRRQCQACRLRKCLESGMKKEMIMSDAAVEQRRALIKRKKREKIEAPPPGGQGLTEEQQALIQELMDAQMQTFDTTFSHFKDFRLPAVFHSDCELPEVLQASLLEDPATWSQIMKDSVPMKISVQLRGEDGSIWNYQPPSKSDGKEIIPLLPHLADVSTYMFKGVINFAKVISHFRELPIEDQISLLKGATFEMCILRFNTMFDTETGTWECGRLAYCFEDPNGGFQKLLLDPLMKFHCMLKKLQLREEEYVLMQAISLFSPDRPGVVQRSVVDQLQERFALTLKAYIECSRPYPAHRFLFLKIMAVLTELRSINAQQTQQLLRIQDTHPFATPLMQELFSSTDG
Outline: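 Cell-based rPXR luciferase reporter assay, 2,000 cells per well, rested 5hr at 37 C before compound addition in DMSO, then 24 hr at 37 C. One-Glo reagent was added and luminescence read after 30 min at room temperature.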

[8] = target: Cytochrome P450 2D6 (Homo sapiens) (UniProt P10635); assay: Cytochrome P450 Family 2 Subfamily D Member 6 (CYP2D6) small molecule antagonists: luciferase reporter qHTS assay (AID 1671196); also: nearly all actives have a fitted effect of over 50% in size; also: potency is read from the fitted curve at half-maximal effect; as to activity change, negative = inhibition: series mostly up to about 120 µM
Cytochrome P450 2D6 (Homo sapiens), sequence (P10635 whole entry, looked up): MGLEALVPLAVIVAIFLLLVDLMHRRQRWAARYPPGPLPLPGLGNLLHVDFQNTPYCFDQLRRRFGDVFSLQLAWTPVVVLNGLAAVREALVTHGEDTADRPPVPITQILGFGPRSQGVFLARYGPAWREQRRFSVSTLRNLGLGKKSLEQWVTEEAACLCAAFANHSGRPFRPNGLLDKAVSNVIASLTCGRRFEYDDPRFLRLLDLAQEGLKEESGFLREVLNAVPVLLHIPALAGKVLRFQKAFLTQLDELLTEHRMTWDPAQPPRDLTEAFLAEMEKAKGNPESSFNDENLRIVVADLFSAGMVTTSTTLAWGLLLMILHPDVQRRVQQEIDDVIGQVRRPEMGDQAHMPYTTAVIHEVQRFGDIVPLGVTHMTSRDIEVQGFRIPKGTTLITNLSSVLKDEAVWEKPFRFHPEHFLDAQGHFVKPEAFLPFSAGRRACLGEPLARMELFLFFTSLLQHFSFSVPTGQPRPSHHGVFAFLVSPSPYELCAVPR
Outline: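 P450-Glo format: CYP2D6 converts a proluciferin substrate to luciferin in an NADPH-driven reaction lasting 1 h at room temperature. Light output, proportional to CYP2D6 activity, reflects interference by test chemicals.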

[9] = target: Cytochrome P450 2C19 (Homo sapiens) (UniProt P33261); assay: Cytochrome P450 Family 2 Subfamily C Member 19 (CYP2C19) small molecule antagonists: luciferase reporter qHTS assay (AID 1671197); also: nearly all actives have a fitted effect of over 65% in size; also: potency is read from the fitted curve at half-maximal effect; as to activity change, negative = inhibition: series mostly up to about 120 µM
Cytochrome P450 2C19 (Homo sapiens), sequence (P33261 whole entry, looked up): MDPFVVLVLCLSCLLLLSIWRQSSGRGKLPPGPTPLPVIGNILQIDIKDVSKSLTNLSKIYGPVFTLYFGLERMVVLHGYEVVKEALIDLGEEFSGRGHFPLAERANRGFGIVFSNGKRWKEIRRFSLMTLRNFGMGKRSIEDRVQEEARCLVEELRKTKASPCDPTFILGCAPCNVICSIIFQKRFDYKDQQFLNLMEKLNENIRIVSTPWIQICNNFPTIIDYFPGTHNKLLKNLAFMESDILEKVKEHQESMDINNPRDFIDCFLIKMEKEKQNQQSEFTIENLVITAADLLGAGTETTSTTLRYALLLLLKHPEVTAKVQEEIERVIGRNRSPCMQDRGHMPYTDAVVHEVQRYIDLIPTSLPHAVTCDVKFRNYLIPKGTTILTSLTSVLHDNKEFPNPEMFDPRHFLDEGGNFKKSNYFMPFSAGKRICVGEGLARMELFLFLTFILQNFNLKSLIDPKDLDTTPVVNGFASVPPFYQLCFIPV
Outline: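 P450-Glo CYP2C19 screening system; proluciferin substrate; DMSO compound stocks; 10 min RT preincubation; NADPH regeneration, 1 h at 37C; luciferin detection reagent, 20 min RT; luminescence as RLU.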

[10] = target: Cytochrome P450 2C9 (Homo sapiens) (UniProt P11712); assay: Cytochrome P450 Family 2 Subfamily C Member 9 (CYP2C9) small molecule antagonists: luciferase reporter qHTS assay (AID 1671198); also: nearly all actives have a fitted effect of over 50% in size; also: potency is read from the fitted curve at half-maximal effect; as to activity change, negative = inhibition: series mostly up to about 120 µM
Cytochrome P450 2C9 (Homo sapiens), sequence (P11712 whole entry, looked up): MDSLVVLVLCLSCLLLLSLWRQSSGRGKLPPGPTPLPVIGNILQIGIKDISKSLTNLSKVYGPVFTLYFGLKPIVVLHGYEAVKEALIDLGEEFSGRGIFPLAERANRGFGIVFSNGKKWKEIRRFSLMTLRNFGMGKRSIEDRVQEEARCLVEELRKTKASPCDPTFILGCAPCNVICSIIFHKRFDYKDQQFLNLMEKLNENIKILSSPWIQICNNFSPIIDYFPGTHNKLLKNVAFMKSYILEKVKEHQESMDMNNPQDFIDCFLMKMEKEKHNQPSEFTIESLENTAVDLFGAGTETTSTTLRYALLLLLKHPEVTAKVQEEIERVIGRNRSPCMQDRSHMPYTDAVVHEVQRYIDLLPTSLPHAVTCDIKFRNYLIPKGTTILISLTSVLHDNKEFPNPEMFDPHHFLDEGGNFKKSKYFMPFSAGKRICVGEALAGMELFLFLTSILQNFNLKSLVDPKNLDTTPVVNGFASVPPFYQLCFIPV
Outline: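 CYP2C9 activity was measured with a P450-Glo proluciferin substrate. Enzyme–substrate mix was held with compound for 10 min at room temperature, then NADPH regeneration solution was added for 1 h at 37C. Luciferin product was read as luminescence.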

[11] = target: Cytochrome P450 1A2 (Homo sapiens) (UniProt P05177); assay: Cytochrome P450 Family 1 Subfamily A Member 2 (CYP1A2) small molecule antagonists: luciferase reporter qHTS assay (AID 1671199); also: nearly all actives have a fitted effect of over 50% in size; also: potency is read from the fitted curve at half-maximal effect; as to activity change, negative = inhibition: series mostly up to about 120 µM
Cytochrome P450 1A2 (Homo sapiens), sequence (P05177 whole entry, looked up): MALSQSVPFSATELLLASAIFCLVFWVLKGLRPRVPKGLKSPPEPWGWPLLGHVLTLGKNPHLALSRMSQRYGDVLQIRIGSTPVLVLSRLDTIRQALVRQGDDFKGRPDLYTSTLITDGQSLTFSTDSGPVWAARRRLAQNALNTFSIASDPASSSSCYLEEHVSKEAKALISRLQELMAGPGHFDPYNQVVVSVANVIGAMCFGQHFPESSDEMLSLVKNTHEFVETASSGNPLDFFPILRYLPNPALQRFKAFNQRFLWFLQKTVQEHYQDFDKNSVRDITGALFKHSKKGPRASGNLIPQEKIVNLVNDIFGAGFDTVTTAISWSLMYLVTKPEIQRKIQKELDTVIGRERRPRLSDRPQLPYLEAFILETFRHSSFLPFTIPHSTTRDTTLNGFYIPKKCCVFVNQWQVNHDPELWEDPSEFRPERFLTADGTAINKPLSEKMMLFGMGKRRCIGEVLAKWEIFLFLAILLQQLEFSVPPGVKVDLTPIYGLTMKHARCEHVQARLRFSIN
Outline: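 Inhibition of CYP1A2 conversion of proluciferin to luciferin, detected by luminescence. Reaction run 1 h at room temperature with NADPH regeneration after brief compound preincubation.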

[12] = target: Cytochrome P450 3A4 (Homo sapiens) (UniProt P08684); assay: Cytochrome P450 Family 3 Subfamily A Member 4 (CYP3A4) small molecule antagonists: luciferase reporter qHTS assay (AID 1671201); also: nearly all actives have a fitted effect of over 50% in size; also: potency is read from the fitted curve at half-maximal effect; as to activity change, negative = inhibition: series mostly up to about 120 µM
Cytochrome P450 3A4 (Homo sapiens), sequence (P08684 whole entry, looked up): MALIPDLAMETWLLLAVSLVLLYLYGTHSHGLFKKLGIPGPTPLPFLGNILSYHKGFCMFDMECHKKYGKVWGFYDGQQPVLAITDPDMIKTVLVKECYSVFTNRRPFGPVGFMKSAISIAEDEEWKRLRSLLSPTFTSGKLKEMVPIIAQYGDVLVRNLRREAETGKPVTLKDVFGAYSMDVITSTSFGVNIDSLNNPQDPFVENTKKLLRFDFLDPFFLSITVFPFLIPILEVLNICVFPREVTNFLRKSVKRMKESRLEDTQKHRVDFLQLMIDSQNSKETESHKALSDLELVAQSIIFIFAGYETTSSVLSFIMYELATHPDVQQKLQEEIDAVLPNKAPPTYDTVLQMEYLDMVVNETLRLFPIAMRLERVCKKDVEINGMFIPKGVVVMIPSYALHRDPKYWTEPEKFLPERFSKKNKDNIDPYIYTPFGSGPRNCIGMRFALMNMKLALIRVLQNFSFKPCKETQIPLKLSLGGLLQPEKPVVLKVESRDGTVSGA
Outline: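 P450-Glo CYP3A4 luminescent assay: compounds preincubated 10 min at room temperature with enzyme and proluciferin substrate, NADPH regeneration added, 1 h room-temperature reaction, stopped with luciferin detection reagent; luminescence read after 20 min. Ketoconazole positive control.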

[13] = Caspase-3/7 induction in HepG2 cells by small molecules, qHTS assay (AID 1346978); also: nearly all actives have a fitted effect of over 15% in size
Outline: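 Wild-type HepG2 cells (2,000/well) were settled 5 h at 37 C, 5% CO2, then exposed to compounds in DMSO for 17 h. Caspase-3/7 activity was read by luminescence 30 min after adding Caspase-Glo 3/7 reagent at room temperature.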

[14] = target: Voltage-gated inwardly rectifying potassium channel KCNH2 (Homo sapiens) (UniProt Q12809); assay: Human Ether-a-go-go-Related Gene (hERG) channel small molecule antagonists: fluorescence cell-based qHTS assay (AID 1671200); also: nearly all actives have a fitted effect of over 50% in size; also: potency is read from the fitted curve at half-maximal effect;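 as to activity change, negative = inhibition: hERG-expressing U2OS cells given a thallium stimulus after FluxOR II dye loading; series mostly up to about 77 µM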
Voltage-gated inwardly rectifying potassium channel KCNH2 (Homo sapiens), sequence (Q12809 whole entry, looked up): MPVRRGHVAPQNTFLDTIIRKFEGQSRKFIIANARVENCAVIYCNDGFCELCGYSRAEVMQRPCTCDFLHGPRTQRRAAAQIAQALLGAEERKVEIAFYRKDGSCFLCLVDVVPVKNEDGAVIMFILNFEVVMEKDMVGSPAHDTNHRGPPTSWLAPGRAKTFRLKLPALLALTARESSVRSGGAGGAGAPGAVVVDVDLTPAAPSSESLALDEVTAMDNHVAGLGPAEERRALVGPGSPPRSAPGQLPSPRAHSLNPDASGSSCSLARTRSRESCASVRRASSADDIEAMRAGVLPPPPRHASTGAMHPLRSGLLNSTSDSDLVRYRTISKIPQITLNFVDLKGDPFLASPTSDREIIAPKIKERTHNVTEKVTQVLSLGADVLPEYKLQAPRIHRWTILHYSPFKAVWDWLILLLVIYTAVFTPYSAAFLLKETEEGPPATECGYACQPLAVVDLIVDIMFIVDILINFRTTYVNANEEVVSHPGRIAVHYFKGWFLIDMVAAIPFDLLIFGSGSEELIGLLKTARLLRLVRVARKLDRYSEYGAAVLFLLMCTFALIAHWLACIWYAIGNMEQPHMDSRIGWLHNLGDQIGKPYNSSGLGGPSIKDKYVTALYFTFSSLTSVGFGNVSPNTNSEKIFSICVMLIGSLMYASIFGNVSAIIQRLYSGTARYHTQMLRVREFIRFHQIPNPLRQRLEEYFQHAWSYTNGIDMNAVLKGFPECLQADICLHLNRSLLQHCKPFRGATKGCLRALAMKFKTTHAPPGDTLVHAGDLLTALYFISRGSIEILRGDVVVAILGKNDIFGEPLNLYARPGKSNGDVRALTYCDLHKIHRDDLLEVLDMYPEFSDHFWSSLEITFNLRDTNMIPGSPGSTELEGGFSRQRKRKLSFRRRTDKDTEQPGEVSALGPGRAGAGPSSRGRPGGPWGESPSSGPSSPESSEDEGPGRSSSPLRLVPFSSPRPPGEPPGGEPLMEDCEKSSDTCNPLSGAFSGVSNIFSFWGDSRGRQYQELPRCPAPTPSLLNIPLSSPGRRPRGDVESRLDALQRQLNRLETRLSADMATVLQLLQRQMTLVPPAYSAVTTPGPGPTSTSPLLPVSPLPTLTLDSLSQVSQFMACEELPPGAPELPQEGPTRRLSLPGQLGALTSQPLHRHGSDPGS
Outline: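 hERG-U2OS cells plated overnight at 37 C, loaded with FluxOR II dye 1 h at RT in dark; after 10 min, thallium stimulus added. Fluorescence (480/540 nm) read kinetically for 2 min at 1 s intervals.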

[15] = target: Nuclear receptor subfamily 1 group I member 2 (Homo sapiens) (UniProt O75469); assay: Human pregnane X receptor (PXR) activation by small molecules, qHTS assay (AID 1346985); also: nearly all actives have a fitted effect of over 40% in size
Outline: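 DPX-2 cells (HepG2 co-transfected with a PXR response element and a CYP3A4-promoter luciferase construct) were seeded at 2,000 per well, rested 5 hr at 37C, then exposed to DMSO-dissolved compounds for 24 hr. Activation was read as luciferase luminescence.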
% is scaled to controls: 0 for no effect and ±100 for the full control effect.

CC(C)(C)NCC(O)COc1ccc(NC(=O)NC2CCCCC2)cc1 (stereo unspecified)
inactive: outcome [1] | Potency [2] | Potency [3] | Potency [4] | Potency [5] | Potency [6] | max activation [7] 0.0743% | Potency [8] | Potency [9] | Potency [10] | Potency [11] | Potency [12]

C=CC(C)CCC=C(C)C (stereo unspecified)
inactive: outcome [1] | Potency [2] | Potency [13] | Potency [4] | Potency [5] | Potency [6] | Potency [8] | Potency [9] | Potency [10] | Potency [14]

c1ccc(-c2ccc(-c3ccccc3)cc2)cc1
inactive: activation [1] 0.249% [at 11.8 µM] | activity change, negative = cytotoxicity [2] 0.816% [at 19 µM] | caspase activation [13] -3.46% [at 19 µM] | caspase-3/7 activation [4] -1.92% [at 19 µM] | activity change, negative = cytotoxicity [5] 6.27% [at 19 µM] | activity change, negative = inhibition [8] -3.95% [at 23.6 µM] | activity change, negative = inhibition [10] -16.3% [at 23.6 µM] | activity change, negative = inhibition [14] 1.54% [at 15.8 µM]
active: Potency [6] 1.77 µM

CC(CCl)OC(C)CCl (stereo unspecified)
inactive: outcome [1] | Potency [2] | Potency [13] | Potency [4] | Potency [6] | Potency [8] | Potency [9] | Potency [10] | Potency [11] | Potency [14] | Potency [12]

CC(CN=Cc1ccccc1O)N=Cc1ccccc1O (stereo unspecified)
active: Potency [8] 35.6 µM | Potency [11] 20 µM
inactive: outcome [1] | Potency [2] | Potency [13] | Potency [4] | Potency [5] | Potency [6] | Potency [9] | Potency [14] | Potency [12]

NC(=O)c1ccccc1
inactive: outcome [1] | Potency [2] | Potency [13] | Potency [4] | Potency [5] | Potency [6] | Potency [8] | Potency [9] | Potency [10] | Potency [11] | Potency [14] | Potency [12]

c1ccc(CN(Cc2ccccc2)Cc2ccccc2)cc1
active: Potency [6] 30.6 µM | Potency [8] 7.96 µM | Potency [9] 5.64 µM | Potency [10] 31.7 µM | Potency [11] 20 µM | Potency [14] 24.5 µM
inactive: outcome [1] | Potency [2] | Potency [13] | Potency [4] | Potency [5] | Potency [12]

N#Cc1ccc(CC(=O)c2cccc(C(F)(F)F)c2)cc1
active: Potency [8] 63.3 µM | Potency [9] 20 µM | Potency [10] 35.6 µM | Potency [11] 25.2 µM | Potency [14] 27.5 µM
inactive: outcome [1] | Potency [2] | Potency [13] | Potency [4] | Potency [5] | Potency [12]

CCCCCCCCNC
inactive: outcome [1] | Potency [2] | Potency [13] | Potency [4] | Potency [6] | Potency [11] | Potency [12]
active: Potency [9] 22.4 µM

O=C(O)c1ccc2c(c1)nc(C(=O)NC1CCN(C3CC3)CC1)n2Cc1cc(-c2ccc(Cl)s2)on1
inactive: activation [1] 2.01% [at 11.8 µM] | activity change, negative = cytotoxicity [2] 17.8% [at 19 µM] | caspase activation [13] -0.956% [at 19 µM] | caspase-3/7 activation [4] 9.35% [at 19 µM] | activity change, negative = cytotoxicity [5] 3.23% [at 19 µM] | activation [6] -32.3% [at 19 µM] | activity change, negative = inhibition [8] -3.64% [at 23.6 µM] | activity change, negative = inhibition [9] 14.2% [at 23.6 µM] | activity change, negative = inhibition [10] -6.17% [at 23.6 µM] | activity change, negative = inhibition [11] 0.996% [at 23.6 µM] | activity change, negative = inhibition [14] -1.6% [at 15.8 µM] | activity change, negative = inhibition [12] 1.57% [at 23.6 µM]

O=C(O)c1cc(C(=O)O)cc([N+](=O)[O-])c1
inactive: outcome [1] | Potency [2] | Potency [13] | Potency [5] | Potency [6] | Potency [8] | Potency [9] | Potency [10] | Potency [14] | Potency [12]

CC(C)=CCC[C@H](C)CCO
inactive: outcome [1] | Potency [2] | Potency [13] | Potency [4] | Potency [5] | Potency [6] | Potency [8] | Potency [11] | Potency [14]
active: Potency [9] 71 µM | Potency [12] 63.3 µM

CCc1ccc2c(c1)C(=O)c1ccccc1C2=O
active: Potency [6] 21.7 µM | Potency [9] 11.2 µM | Potency [10] 10 µM | Potency [11] 2.24 µM
inactive: outcome [1] | Potency [2] | Potency [13] | Potency [4] | Potency [5]

O=C(O)c1ccc2cc(O)ccc2c1
inactive: outcome [1] | Potency [2] | Potency [13] | Potency [5] | Potency [6] | Potency [10] | Potency [11] | Potency [14] | Potency [12]

CCC(C(=O)O)c1ccc(N2Cc3ccccc3C2=O)cc1 (stereo unspecified)
inactive: outcome [1] | Potency [2] | Potency [13] | Potency [5] | Potency [14] | Potency [12]
active: Potency [6] 4.73 µM | Potency [8] 15.5 µM | Potency [9] 21.9 µM

O=C(Nc1ccccc1)c1cc([N+](=O)[O-])ccc1Cl
active: Potency [6] 61.1 µM | Potency [9] 22.4 µM | Potency [10] 31.7 µM | Potency [11] 7.96 µM | Potency [12] 35.6 µM
inactive: outcome [1] | Potency [2] | Potency [4] | Potency [5]

O=C(c1ccc(Cl)cc1)c1ccc(Cl)cc1
inactive: outcome [1] | Potency [2] | Potency [3] | Potency [4] | Potency [5] | Potency [8] | Potency [14] | Potency [12]
active: Potency [9] 1 µM | Potency [11] 2.52 µM

Clc1cc(Cl)c2c(c1)N=C1CCCCCN1C2
active: Potency [6] 29.8 µM | Potency [8] 2.75 µM | Potency [11] 5.49 µM | Potency [14] 9.52 µM
inactive: outcome [1] | Potency [13] | Potency [3] | Potency [4] | Potency [5] | Potency [10] | Potency [12]

CCn1nc(Cc2ccccc2)cc1C1CCN(C[C@H]2C[C@H](N(C)[C@@H](C(=O)O)C(C)C)C[C@@H]2c2cccc(F)c2)CC1
inactive: outcome [1] | Potency [13] | Potency [3] | Potency [4] | Potency [6]
active: Potency [8] 35.6 µM | Potency [14] 13.8 µM

Cc1cccc(C)c1NC(=O)CN1CCCC1
active: Potency [8] 15.5 µM
inactive: Potency [2] | Potency [13] | Potency [3] | Potency [4] | Potency [5] | Potency [6] | max activation [7] -2.58% | Potency [15] | Potency [9] | Potency [10] | Potency [11] | Potency [14]
